Measurements published in the supplement of paper PMC9588786.
Structures can show the parent of a compound that is named as a salt. ± gives the standard deviation of the averaged measurements.

What follows are compounds tested on HT-1080 (assay: relative cell viability with RSL3 co-treatment (fraction of control); higher = stronger protection from RSL3-induced ferroptosis (higher viability)). Settings: 10 µM.
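Also: viability read as CCK-8 absorbance at 450 nm in cells co-exposed to the GPX4 inhibitor RSL3, relative to a 0.01% DMSO vehicle control.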

| Structure (SMILES) | relative cell viability |
| --- | --- |
| COc1cc2nccc(Oc3ccc(NC(=O)NC4CC4)c(Cl)c3)c2cc1C(N)=O [Lenvatinib (E7080)] | 0.56 ± 0.12 |
| Cn1cnc2c(F)c(Nc3ccc(Br)cc3F)c(C(=O)NOCCO)cc21 | 0.827 ± 0.097 |
| C[C@@H]1CN(CC(=O)Nc2ccc3c(c2)Cc2cccc(-c4cc(=O)cc(N5CCOCC5)o4)c2S3)C[C@H](C)O1 | 0.46 ± 0.11 |
| CC[C@H](CO)Nc1nc(NCc2ccccc2)c2ncn(C(C)C)c2n1 [Roscovitine (Seliciclib,CYC202)] | 0.793 ± 0.12 |
| COc1cc2c(Oc3ccc(NC(=O)C4(C(=O)Nc5ccc(F)cc5)CC4)cc3F)ccnc2cc1OCCCN1CCOCC1 | 0.287 ± 0.064 |
| Cc1cc([C@@H](C)Nc2ccccc2C(=O)O)c2nc(N3CCOCC3)cc(=O)n2c1 | 0.593 ± 0.18 |
| C=CC(=O)Nc1cccc(Oc2nc(Nc3ccc(N4CCN(C)CC4)cc3)ncc2Cl)c1 | 0.337 ± 0.057 |
| Cn1cnc(N)c2ncnc1-2 [3-Methyladenine (3-MA)] | 0.76 ± 0.078 |
| CCn1c2ccccc2c2cc(Nc3ccnc(NCCCN4CCOCC4)n3)ccc21 | 0.64 ± 0.089 |
| Nc1cccc(S(=O)(=O)N2CCCN(S(=O)(=O)c3ccc4c(c3)OCCO4)CC2)c1 | 0.767 ± 0.049 |
| COc1ccc(C(=O)Nc2sc3c(c2C(N)=O)CCCC3)cc1OC | 0.66 ± 0.087 |
| Cc1nc(Nc2cnn(C3CCNCC3)c2)nc2c1N(C)C(=O)c1cc3ccccc3cc1N2C | 0.627 ± 0.09 |
| CN1CCN(c2ccc(Nc3cc(-c4cccc(-n5ccc6cc(C7CC7)cc(F)c6c5=O)c4CO)cn(C)c3=O)nc2)CC1 | 0.763 ± 0.067 |
| Cc1cc2c(F)c(Oc3ncnn4cc(OC[C@@H](C)O)c(C)c34)ccc2[nH]1 | 0.753 ± 0.078 |
| O=C(NC1CCNCC1)c1n[nH]cc1NC(=O)c1c(Cl)cccc1Cl | 0.56 ± 0.18 |
| CNC(=O)c1cc(COc2nnc(Nc3ccc(Cl)cc3)c3ccoc23)ccn1 [Telatinib] | 0.623 ± 0.057 |
| Cc1ccc(Nc2nccc(N(C)c3ccc4c(C)n(C)nc4c3)n2)cc1S(N)(=O)=O [Pazopanib] | 0.71 ± 0.12 |
| CC(C)n1nc(-c2cc3cc(O)ccc3[nH]2)c2c(N)ncnc21 [Torkinib (PP242)] | 0.833 ± 0.12 |
| COc1cc2ncnc(Oc3ccc(CC(=O)Nc4cnn(C(C)C)c4)cc3)c2cc1OC | 0.643 ± 0.33 |

| Structure (SMILES) | relative cell viability |
| --- | --- |
| O=C(NOCC(O)CO)c1cc(Br)c(F)c(F)c1Nc1ccc(I)cc1F (stereo not drawn) | 0.897 ± 0.061 |
| O=C(Nc1ccccc1C(=O)NC1CCCCNC1=O)c1cc2ccccc2s1 (stereo not drawn) | 0.803 ± 0.011 |
| CN1CC[C@H](c2c(O)cc(O)c3c(=O)cc(-c4ccccc4Cl)oc23)[C@H](O)C1 [Flavopiridol (Alvocidib)] | 0.49 ± 0.13 |
| N#Cc1ccc2[nH]c(O)c(-c3ccc(CN4CCOCC4)cn3)c2c1 | 0.75 ± 0.046 |
| COc1cccc2cc(-c3nc([C@H]4CC[C@H](C(=O)O)CC4)n4ncnc(N)c34)[nH]c12 | 0.7 ± 0.07 |
| CCCCOc1c(C(=O)c2c(F)cc(C)cc2F)c[nH]c2nncc1-2 | 0.903 ± 0.24 |
| CCCNC(=O)c1cn2ncnc(Nc3cc(C(=O)NC4CC4)ccc3C)c2c1C | 0.78 ± 0.04 |
| Cc1cnc(Nc2ccc(N3CCN(C)CC3)cc2)nc1Nc1cccc(S(=O)(=O)NC(C)(C)C)c1 | 0.223 ± 0.061 |
| O=C(Nc1ccc(-c2ccnc(Nc3ccc(N4CCOCC4)cc3)n2)cc1)C1CCCN1 (stereo not drawn) | 0.443 ± 0.1 |
| Cn1cc(C2=C(c3ccc(Cl)cc3Cl)C(=O)NC2=O)c2ccccc21 | 0.8333 ± 0.0058 |
| Cc1ccc(NC(=O)c2ccc(CN3CCN(C)CC3)cc2)cc1Nc1nccc(-c2cccnc2)n1 [Imatinib Mesylate (STI571)] | 0.733 ± 0.17 |
| NC(=O)c1cnc(N[C@@H]2CCCC[C@@H]2N)nc1Nc1cccc(-n2nccn2)c1 | 0.56 ± 0.11 |
| CCN(CC)CCCC(C)Nc1nc(C)cc(Nc2ccc3nc(C)cc(N)c3c2)n1 (stereo not drawn) | 0.583 ± 0.15 |
| O=C(O)c1ccc(N2C(=O)/C(=C\c3ccc(-c4ccc([N+](=O)[O-])cc4)o3)C=C2c2ccccc2)cc1 | 1.24 ± 0.092 |
| CNC(=O)c1ccccc1Sc1ccc2c(/C=C/c3ccccn3)n[nH]c2c1 [Axitinib] | 0.63 ± 0.22 |
| CCOc1cc2ncc(C#N)c(Nc3ccc(F)c(Cl)c3)c2cc1NC(=O)/C=C/CN(C)C [Pelitinib (EKB-569)] | 0.247 ± 0.081 |
| COc1ccc(S(=O)(=O)N(C(C)=O)c2ccccc2/C=C/c2cc[n+]([O-])cc2)cc1 | 0.633 ± 0.015 |
| CS(=O)(=O)c1ccc(-c2cnc(N)c(C(=O)Nc3ccccc3)n2)cc1 | 0.713 ± 0.05 |
| COc1cc2c(Oc3ccc4[nH]c(C)cc4c3F)ncnc2cc1OCCCN1CCCC1 [Cediranib (AZD2171)] | 0.283 ± 0.023 |
